Experimental data as given in PubChem BioAssay AID1159580 (chemical genetic matrix, 2015).
The whole screen tested about 5,500 compounds, of which about 2,000 (36%) were called active. About 18% were inconclusive and are not listed. Rule as the data show it: active = normalized growth mostly below about 0.91 (no sharp cut-off); inconclusive = no clear call, values can overlap the other calls; inactive = mostly above about 0.92. This is one part of the list.

Test: chemical genetic growth profiling, strain panel (AID 1159580);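 also: tested at 20 µM; growth read once vehicle control cultures reached saturation at 30 °C; 1 = growth at the plate median or of vehicle wells; lower values mean less growth of the strain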
Settings: growth OD

Measured: normalized growth

C#C[C@]1(OC(C)=O)CCC2C3CCC4=CC(=O)CC[C@@H]4C3CC[C@@]21C (stereo partly drawn)
inactive: S. cerevisiae deletion strains, locus YKL009W, strain mrt4, hits give low values 0.968 | S. cerevisiae deletion strains, locus YKL068W, hits give low values 0.973 | S. cerevisiae deletion strains, locus YKL085W, strain MDH1 (second series), hits give low values 0.967 | S. cerevisiae deletion strains, locus YKL085W, strain MDH1, hits give low values 0.967 | S. cerevisiae deletion strains, locus YKL160W, strain elf1, hits give low values 0.964 | S. cerevisiae deletion strains, locus YKL190W, strain CNB1, hits give low values 0.977 | S. cerevisiae deletion strains, locus YKR001C, strain vps1, hits give low values 0.945 | S. cerevisiae deletion strains, locus YKR026C, strain gcn3, hits give low values 0.984 | S. cerevisiae deletion strains, locus YKR091W, strain srl3, hits give low values 0.992 | S. cerevisiae deletion strains, locus YLL001W, strain dnm1, hits give low values 0.988 | S. cerevisiae deletion strains, locus YLL026W, hits give low values 0.99 | S. cerevisiae deletion strains, locus YLL041C, strain sdh2, hits give low values 0.976 | S. cerevisiae deletion strains, locus YLR027C, strain aat2, hits give low values 0.988 | S. cerevisiae deletion strains, locus YLR039C, strain RIC1, hits give low values 0.892 | S. cerevisiae deletion strains, locus YLR058C, strain SHM2, hits give low values 0.965 | S. cerevisiae deletion strains, locus YLR102C, strain apc9, hits give low values 0.975 | S. cerevisiae deletion strains, locus YLR113W, strain HOG1, hits give low values 0.93 | S. cerevisiae deletion strains, locus YLR221C, strain rsa3, hits give low values 1.02 | S. cerevisiae deletion strains, locus YLR258W, strain gsy2, hits give low values 0.965 | S. cerevisiae deletion strains, locus YLR262C, strain YPT6 (second series), hits give low values 0.991 | S. cerevisiae deletion strains, locus YLR262C, strain YPT6, hits give low values 0.842 | S. cerevisiae deletion strains, locus YLR268W, strain sec22, hits give low values 0.926 | S. cerevisiae deletion strains, locus YLR320W, strain mms22, hits give low values 0.969 | S. cerevisiae deletion strains, locus YLR330W, strain CHS5, hits give low values 0.978 | S. cerevisiae deletion strains, locus YLR342W, strain FKS1 (second series), hits give low values 0.956 | S. cerevisiae deletion strains, locus YLR342W, strain FKS1, hits give low values 0.961 | S. cerevisiae deletion strains, locus YLR357W, strain rsc2, hits give low values 0.975 | S. cerevisiae deletion strains, locus YLR370C, strain arc18, hits give low values 0.986 | S. cerevisiae deletion strains, locus YLR371W, strain rom2, hits give low values 0.983 | S. cerevisiae deletion strains, locus YLR384C, strain iki3, hits give low values 0.991 | S. cerevisiae deletion strains, locus YML016C, strain PPZ1, hits give low values 0.963 | S. cerevisiae deletion strains, locus YML032C, strain rad52, hits give low values 0.957 | S. cerevisiae deletion strains, locus YML120C, strain ndi1, hits give low values 1.02 | S. cerevisiae deletion strains, locus YML124C, strain tub3, hits give low values 0.962 | S. cerevisiae deletion strains, locus YMR058W, strain fet3, hits give low values 1 | S. cerevisiae deletion strains, locus YMR078C, strain ctf18, hits give low values 0.958 | S. cerevisiae deletion strains, locus YMR125W, strain sto1, hits give low values 0.978 | S. cerevisiae deletion strains, locus YMR129W, hits give low values 0.973 | S. cerevisiae deletion strains, locus YMR205C, strain PFK2, hits give low values 0.984 | S. cerevisiae deletion strains, locus YMR223W, strain ubp8, hits give low values 0.962 | S. cerevisiae deletion strains, locus YMR231W, strain pep5, hits give low values 1 | S. cerevisiae deletion strains, locus YMR307W, strain GAS1, hits give low values 1.08 | S. cerevisiae deletion strains, locus YNL067W, strain RPL9B, hits give low values 0.984 | S. cerevisiae deletion strains, locus YNL071W, strain lat1, hits give low values 0.986 | S. cerevisiae deletion strains, locus YNL128W, strain TEP1, hits give low values 0.977 | S. cerevisiae deletion strains, locus YNL153C, strain GIM3, hits give low values 0.974 | S. cerevisiae deletion strains, locus YNL183C, strain NPR1, hits give low values 0.927 | S. cerevisiae deletion strains, locus YNL209W, strain ssb2, hits give low values 0.983 | S. cerevisiae deletion strains, locus YNL233W, strain BNI4, hits give low values 0.977 | S. cerevisiae deletion strains, locus YNL248C, strain rpa49, hits give low values 0.963 | S. cerevisiae deletion strains, locus YNL250W, strain rad50, hits give low values 0.971 | S. cerevisiae deletion strains, locus YNL271C, strain bni1, hits give low values 0.961 | S. cerevisiae deletion strains, locus YNL298W, strain CLA4, hits give low values 0.964 | S. cerevisiae deletion strains, locus YNL322C, strain KRE1 (second series), hits give low values 0.949 | S. cerevisiae deletion strains, locus YNR049C, strain mso1, hits give low values 0.994 | S. cerevisiae deletion strains, locus YNR052C, strain pop2, hits give low values 0.932 | S. cerevisiae deletion strains, locus YOL006C, strain TOP1, hits give low values 0.867 | S. cerevisiae deletion strains, locus YOL012C, strain htz1 1 | S. cerevisiae deletion strains, locus YOL147C, strain pex11, hits give low values 0.967 | S. cerevisiae deletion strains, locus YOR001W, strain rrp6, hits give low values 1.02 | S. cerevisiae deletion strains, locus YOR061W, strain CKA2, hits give low values 0.942 | S. cerevisiae deletion strains, locus YOR069W, strain VPS5, hits give low values 0.974 | S. cerevisiae deletion strains, locus YOR070C, strain gyp1, hits give low values 0.994 | S. cerevisiae deletion strains, locus YOR080W, strain dia2, hits give low values 0.978 | S. cerevisiae deletion strains, locus YOR083W, strain WHI5, hits give low values 0.937 | S. cerevisiae deletion strains, locus YOR106W, strain vam3, hits give low values 0.982 | S. cerevisiae deletion strains, locus YOR136W, strain idh2, hits give low values 0.992 | S. cerevisiae deletion strains, locus YOR144C, strain elg1, hits give low values 0.97 | S. cerevisiae deletion strains, locus YOR231W, strain MKK1, hits give low values 0.956 | S. cerevisiae deletion strains, locus YOR265W, strain rbl2, hits give low values 0.998 | S. cerevisiae deletion strains, locus YOR270C, strain vph1, hits give low values 0.996 | S. cerevisiae deletion strains, locus YOR290C, strain snf2, hits give low values 0.961 | S. cerevisiae deletion strains, locus YOR316C, strain cot1, hits give low values 0.969 | S. cerevisiae deletion strains, locus YPL051W, strain arl3, hits give low values 0.98 | S. cerevisiae deletion strains, locus YPL078C, strain atp4, hits give low values 0.968 | S. cerevisiae deletion strains, locus YPL106C, strain sse1, hits give low values 0.939 | S. cerevisiae deletion strains, locus YPL240C, strain hsp82, hits give low values 0.989 | S. cerevisiae deletion strains, locus YPL241C, strain CIN2, hits give low values 0.975 | S. cerevisiae deletion strains, locus YPL256C, strain CLN2, hits give low values 0.88 | S. cerevisiae deletion strains, locus YPR119W, strain clb2, hits give low values 0.972 | S. cerevisiae deletion strains, locus YPR141C, strain kar3, hits give low values 0.946 | S. cerevisiae deletion strains, locus YPR163C, strain tif3, hits give low values 0.966 | S. cerevisiae deletion strains, locus YPR167C, strain met16, hits give low values 0.958 | S. cerevisiae deletion strains, strain wtn01, hits give low values 0.936 | S. cerevisiae strains, strain wild type, hits give low values 0.953
active: S. cerevisiae deletion strains, locus YLR418C, strain cdc73, hits give low values 0.803 | S. cerevisiae deletion strains, locus YNL307C, strain MCK1, hits give low values 0.889 | S. cerevisiae deletion strains, locus YOR184W, strain ser1, hits give low values 0.829
